Experimental data published in PubChem BioAssay (EPA / NIEHS).
Active and inactive are the calls of the source. How the source made its calls: active means hit-call score of the fitted dose curve at least 0.9, where 1 is the maximum; inactive means score below 0.9.

What was measured:
[1] = ATG_CRE_CIS: Attagene CIS-FACTORIAL HepG2 Assay for human cAMP Responsive Element (CRE) binding protein 3 (AID 2282926); conditions: HepG2 CRE cis-reporter, Attagene multiplexed mRNA; actives raise or lower the signal
Summary of the method: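 Readout: fluorescently labelled reporter transcripts resolved by capillary electrophoresis after RT-PCR, taken 24 h post-dosing in transfected HepG2. Endogenous transcription factor activity drives each cis-element reporter; gain or loss of signal fitted relative to DMSO control.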

[2] = target: CCAAT/enhancer-binding protein beta (Homo sapiens) (UniProt P17676); test: ATG_C_EBP_CIS: Attagene CIS-FACTORIAL HepG2 Assay for human CCAAT/Enhancer Binding Protein (C/EBP) beta (AID 2282927); conditions: HepG2 Attagene cis-factorial transcription factor reporter; actives raise or lower the signal
Summary of the method: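 Chemical-treated HepG2 cells (24 h) bearing cis-regulated reporter constructs were processed for total RNA, then reverse transcription, PCR amplification, fluorescent primer extension and fragment analysis; gain- and loss-of-signal were fitted against DMSO.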

[3] = ATG_CMV_CIS: Attagene CIS-FACTORIAL HepG2 Assay for human CMV (Internal Marker) (AID 2282928); conditions: HepG2 CMV promoter reporter, transcription factor profiling; actives raise or lower the signal;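 further: endpoint acts as a background internal control marker rather than a target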
Summary of the method: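 Fluorescence intensity of RT-PCR-derived reporter fragments, resolved by capillary electrophoresis, gives the signal. HepG2 liver cells bearing transfected cis-element reporters were treated 24 h; activity in either direction was fit relative to DMSO-treated controls.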

[4] = ATG_DR4_LXR_CIS: Attagene CIS-FACTORIAL HepG2 Assay for human Liver X Receptor (LXR), DR4 submotif (AID 2282929); conditions: HepG2 Attagene DR4 cis-reporter, mRNA transcription; actives raise or lower the signal
Summary of the method: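 HepG2, transient MRTU transfection, cis-element (DR4) promoter; 24 h compound exposure; total RNA → oligo(dT) RT → PCR → 6-FAM primer extension → HpaI cut → CE. Gain/loss vs DMSO, bidirectional fit.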

[5] = target: Aryl hydrocarbon receptor (Homo sapiens) (UniProt P35869); test: ATG_Ahr_CIS: Attagene CIS-FACTORIAL HepG2 Assay for human Aryl Hydrocarbon Receptor (Ahr) (AID 2282930); conditions: HepG2 AhR cis-factorial reporter transcription; actives raise or lower the signal
Summary of the method: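 Following 24 h of chemical dosing, transfected HepG2 liver cells with cis-driven reporter units were lysed for RNA; reporter mRNA was quantified via RT-PCR and capillary electrophoresis, and responses fitted bidirectionally from DMSO.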

Measured: AC50

CCAAT/enhancer-binding protein beta (Homo sapiens), sequence (P17676 whole entry, looked up, the tested form may be a part): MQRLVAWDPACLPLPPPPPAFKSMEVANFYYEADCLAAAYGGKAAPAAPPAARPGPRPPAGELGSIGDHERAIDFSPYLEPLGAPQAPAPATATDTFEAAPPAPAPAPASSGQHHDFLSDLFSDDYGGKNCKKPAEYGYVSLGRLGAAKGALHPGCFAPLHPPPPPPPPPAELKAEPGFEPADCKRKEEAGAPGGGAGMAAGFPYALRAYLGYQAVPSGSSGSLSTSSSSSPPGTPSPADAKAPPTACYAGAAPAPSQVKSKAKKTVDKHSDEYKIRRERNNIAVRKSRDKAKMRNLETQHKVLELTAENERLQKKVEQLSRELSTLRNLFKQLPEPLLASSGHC
Aryl hydrocarbon receptor (Homo sapiens), sequence (P35869 whole entry, looked up): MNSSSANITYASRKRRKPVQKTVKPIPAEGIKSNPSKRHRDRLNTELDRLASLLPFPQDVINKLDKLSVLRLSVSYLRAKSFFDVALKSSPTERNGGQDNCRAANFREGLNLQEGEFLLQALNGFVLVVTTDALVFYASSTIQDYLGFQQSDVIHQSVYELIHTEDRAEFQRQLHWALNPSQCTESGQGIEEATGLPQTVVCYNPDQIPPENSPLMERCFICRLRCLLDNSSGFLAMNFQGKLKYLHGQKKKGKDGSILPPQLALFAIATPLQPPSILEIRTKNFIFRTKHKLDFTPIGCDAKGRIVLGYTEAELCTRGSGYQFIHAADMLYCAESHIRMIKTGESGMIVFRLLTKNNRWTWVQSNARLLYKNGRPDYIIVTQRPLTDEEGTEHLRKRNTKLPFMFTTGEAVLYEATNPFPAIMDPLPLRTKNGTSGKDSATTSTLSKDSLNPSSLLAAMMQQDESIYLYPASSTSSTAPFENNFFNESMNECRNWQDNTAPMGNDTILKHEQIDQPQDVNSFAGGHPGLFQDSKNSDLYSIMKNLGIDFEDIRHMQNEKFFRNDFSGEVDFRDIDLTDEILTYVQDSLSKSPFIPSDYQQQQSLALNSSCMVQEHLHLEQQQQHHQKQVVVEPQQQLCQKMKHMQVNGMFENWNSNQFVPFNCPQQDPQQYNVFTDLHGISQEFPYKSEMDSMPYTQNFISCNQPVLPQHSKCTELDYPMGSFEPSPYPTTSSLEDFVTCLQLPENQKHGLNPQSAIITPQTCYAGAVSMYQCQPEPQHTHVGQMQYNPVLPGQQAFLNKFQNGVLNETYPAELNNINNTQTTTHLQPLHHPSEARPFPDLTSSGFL

CCSC(C)CC1CC(=O)C(C(CC)=NOC/C=C/Cl)=C(O)C1 (configuration not stated)
inactive: [1] | [2] | [3] | [4]

CCC1(c2ccc(N)cc2)CCC(=O)NC1=O (configuration not stated)
inactive: [1] | [2] | [3] | [4]

CCCCP(CCCC)CCCC
inactive: [1] | [2] | [3] | [4]

Fc1ccc(C2(Cn3cncn3)OC2c2ccccc2Cl)cc1 (configuration not stated)
inactive: [1] | [2] | [3] | [4]

CCC[CH2][Sn]([CH2]CCC)([CH2]CCC)[O]C(=O)c1ccccc1
inactive: [1] | [3] | [4]
active: [2] 0.0581 µM

CCOP(=S)(OCC)Oc1nc(Cl)c(Cl)cc1Cl
active: [3] 26.1 µM | [4] 27.4 µM
inactive: [1] | [2]

COP(=S)(OC)Oc1c(Cl)cc(C)cc1Cl
inactive: [1] | [2] | [3] | [4]

c1cc[c]([Hg][c]2ccccc2)cc1
inactive: [3] | [4]
active: [1] 22.6 µM | [2] 21.3 µM

Cc1ccc(N)cc1Cl
inactive: [1] | [2] | [3] | [4]

CCC[CH2][Sn]([Cl])([Cl])[Cl]
inactive: [1] | [2] | [3] | [4] | [5]

O=C(CCl)CCl
inactive: [2]
active: [1] 24.7 µM | [3] 54 µM | [4] 23.3 µM

ClC1=C(Cl)[C@]2(Cl)[C@@H]3[C@@H](Cl)[C@@H](Cl)C[C@@H]3[C@@]1(Cl)C2(Cl)Cl
inactive: [1] | [2] | [3] | [4]

O=C(OC1CCCCC1)c1ccccc1C(=O)OC1CCCCC1
inactive: [1] | [2]
active: [3] 74.7 µM | [4] 13.7 µM

CCCCCCCCCl
inactive: [1] | [2] | [3] | [4]

CCCCC(CC)CO[N+](=O)[O-] (configuration not stated)
inactive: [1] | [2] | [3] | [4]

CCOP(=S)(OCC)SCSP(=S)(OCC)OCC
inactive: [1] | [2] | [3] | [4]

COC(=O)c1sccc1S(=O)(=O)NC(=O)Nc1nc(C)nc(OC)n1
inactive: [1] | [2] | [3] | [4]

CCNc1nc(NC(C)(C)C)nc(SC)n1
active: [3] 65.6 µM
inactive: [1] | [2] | [4] | [5]

Nc1ccc(N=Nc2ccc(-c3ccc(N=Nc4c(S(=O)(=O)O)cc5cc(S(=O)(=O)O)c(N=Nc6ccccc6)c(O)c5c4N)cc3)cc2)c(N)c1
inactive: [1] | [2] | [3] | [4]

Clc1nc(Cl)nc(Cl)n1
inactive: [1] | [2] | [3] | [4]

CC(=[OH+])/C=C(/C)[O-].CC(=[OH+])/C=C(/C)[O-].CC(=[OH+])/C=C(/C)[O-].[Al]
inactive: [1] | [2] | [3] | [4] | [5]

Cc1ccccc1C(=O)Nc1cccc(OC(C)C)c1
active: [3] 61.9 µM | [4] 158 µM
inactive: [1] | [2]

COc1ccc(C=O)cc1OC
inactive: [1] | [2] | [3] | [4]

O=[N+]([O-])c1ccc2c3c(cccc13)CC2
inactive: [1] | [2] | [3] | [4]

CC(=O)C(Cl)C(=O)N(C)C (configuration not stated)
inactive: [1] | [2] | [3] | [4]

C=CC(=O)N(C)C
inactive: [1] | [2] | [3] | [4]

NC(=S)Nc1ccccc1
inactive: [1] | [2] | [3] | [4]

O=C(Cc1ccccc1)c1ccccc1
inactive: [1] | [2] | [3] | [4]

CC(C)c1ccc(CO)cc1
inactive: [1] | [2] | [3] | [4]

O=C(Cl)c1ccc(Cl)cc1
inactive: [1] | [2] | [3] | [4] | [5]

CCOP(OCC)OCC
inactive: [1] | [2] | [3] | [4] | [5]

COP(=S)(OC)Oc1ccc(Sc2ccc(OP(=S)(OC)OC)cc2)cc1
active: [3] 15.5 µM | [4] 100 µM
inactive: [1] | [2]

CC(=O)OC(c1ccccc1)C(Cl)(Cl)Cl (configuration not stated)
inactive: [1] | [2] | [3] | [4]

Cl/C=C/Cl
inactive: [1] | [2] | [3] | [4] | [5]

COC(=O)Cc1ccccc1
inactive: [1] | [2] | [3] | [4] | [5]

O=C1C(Cl)=C(Cl)C(=O)c2ccccc21
inactive: [1] | [2] | [3] | [4]
active: [5] 1.86 µM

COP(=O)(OC)OC
inactive: [1] | [2] | [3] | [4] | [5]

O=P(O)(O)CN(CP(=O)(O)O)CP(=O)(O)O
inactive: [1] | [2] | [3] | [4] | [5]

CCc1ccccc1C
inactive: [1] | [2] | [3] | [4] | [5]

CCOC(=O)Nc1cccc(OC(=O)Nc2ccccc2)c1
inactive: [1] | [2] | [3] | [4] | [5]

C=C(C)C#N
inactive: [1] | [2] | [3] | [4] | [5]
